These results are taken from article PMC7862700, “An all-to-all approach to the identification of sequence-specific readers for epigenetic DNA modifications on cytosine”.

What all share (assay): DAPPL (digital affinity profiling via proximity ligation, sequencing); 10 mM Tris-HCl pH 7.5, 50 mM NaCl, 1 mM DTT, 4% glycerol, room temperature, 30 min; GST-TFs on glutathione beads, 16-mer random dsDNA library, 0.1% formaldehyde crosslink after washing; high values mean tight binding
The target of one assay is T1, FEV (Homo sapiens, UniProt Q99581 1-238).
T1 sequence: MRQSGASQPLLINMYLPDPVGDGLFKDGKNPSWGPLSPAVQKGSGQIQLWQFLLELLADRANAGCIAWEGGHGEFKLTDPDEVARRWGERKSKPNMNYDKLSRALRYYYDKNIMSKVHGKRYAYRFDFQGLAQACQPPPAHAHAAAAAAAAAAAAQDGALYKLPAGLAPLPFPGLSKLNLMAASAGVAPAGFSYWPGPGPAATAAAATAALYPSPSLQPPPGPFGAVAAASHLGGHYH
Conditions: protein: recombinant; tags: N-terminal GST; dsDNA, one strand shown. The procedure, abridged:
(§1)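 In yeast, human transcription factors were expressed with a GST fusion, then pulled down on glutathione beads and given DNA barcodes. Pooled with a tag-only sample, they were exposed to 200 nmole of a 16-mer random double-stranded DNA library (Tris/NaCl/DTT/glycerol buffer, room temperature, 30 min), washed, crosslinked with 0.1% formaldehyde, proximity-ligated using BsaI/T4 ligase for 1 h at 37 °C, PCR-amplified and read on an Illumina NextSeq500. Each hexamer's frequency of reads for a factor, divided by the matching frequency for the tag-only sample, gives the binding signal.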

A further assay addresses ETV5 (Homo sapiens, UniProt P41161 1-510). The following applies: protein: recombinant; tags: N-terminal GST; dsDNA, one strand shown. The procedure, abridged:
as §1

In a further assay the target is HSF1 (Homo sapiens, UniProt Q00613 1-529). Conditions: protein: recombinant; tags: N-terminal GST; chain copies: 3; dsDNA, one strand shown. Put shortly: as §1
Sequence of HSF1 (Q00613 whole entry): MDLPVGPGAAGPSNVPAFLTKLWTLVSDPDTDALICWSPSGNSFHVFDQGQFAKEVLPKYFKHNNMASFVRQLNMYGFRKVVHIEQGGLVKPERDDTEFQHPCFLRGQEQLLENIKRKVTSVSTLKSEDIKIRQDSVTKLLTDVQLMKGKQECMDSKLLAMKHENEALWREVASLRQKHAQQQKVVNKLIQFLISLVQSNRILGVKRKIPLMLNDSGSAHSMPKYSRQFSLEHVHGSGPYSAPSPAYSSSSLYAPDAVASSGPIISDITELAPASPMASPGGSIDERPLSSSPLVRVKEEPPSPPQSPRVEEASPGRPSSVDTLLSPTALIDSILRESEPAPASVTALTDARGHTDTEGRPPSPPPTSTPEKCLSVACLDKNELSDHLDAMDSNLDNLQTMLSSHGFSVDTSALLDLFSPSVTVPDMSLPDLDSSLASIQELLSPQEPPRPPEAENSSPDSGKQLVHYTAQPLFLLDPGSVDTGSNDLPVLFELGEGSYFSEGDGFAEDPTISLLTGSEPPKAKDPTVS
The target of the next assay is T2, SPIC (Homo sapiens, UniProt Q8N5J4 1-248).
T2 sequence: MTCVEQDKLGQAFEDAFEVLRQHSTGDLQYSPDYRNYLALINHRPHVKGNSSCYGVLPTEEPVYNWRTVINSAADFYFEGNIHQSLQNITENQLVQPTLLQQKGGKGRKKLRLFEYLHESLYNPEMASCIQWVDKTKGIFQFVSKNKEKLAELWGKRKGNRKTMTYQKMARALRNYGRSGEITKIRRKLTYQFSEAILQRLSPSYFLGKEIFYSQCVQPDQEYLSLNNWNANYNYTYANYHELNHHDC
The following applies: protein: recombinant; tags: N-terminal GST; dsDNA, one strand shown. The procedure, abridged:
as §1

A further assay addresses ELF4 (Homo sapiens, UniProt Q99607 1-663). The following applies: protein: recombinant; tags: N-terminal GST; dsDNA, one strand shown. The procedure, abridged: as §1
The target of the next assay is T3, ELK4 (Homo sapiens, UniProt P28324-2 1-405).
T3 sequence: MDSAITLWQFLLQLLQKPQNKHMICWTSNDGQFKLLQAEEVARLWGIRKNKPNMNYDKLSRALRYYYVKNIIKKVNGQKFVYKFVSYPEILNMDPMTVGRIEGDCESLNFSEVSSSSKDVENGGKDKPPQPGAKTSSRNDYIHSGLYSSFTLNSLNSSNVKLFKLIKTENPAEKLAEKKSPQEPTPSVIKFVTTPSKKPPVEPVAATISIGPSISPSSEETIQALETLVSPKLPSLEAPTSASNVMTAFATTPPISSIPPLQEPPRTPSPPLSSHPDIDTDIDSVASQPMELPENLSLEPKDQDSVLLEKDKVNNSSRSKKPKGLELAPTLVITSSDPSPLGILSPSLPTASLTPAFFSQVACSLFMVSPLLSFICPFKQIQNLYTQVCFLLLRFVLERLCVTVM
Conditions: protein: recombinant; tags: N-terminal GST; dsDNA, one strand shown. Put shortly:
as §1

A further assay addresses T4, ETV2 (Homo sapiens, UniProt O00321 1-342).
T4 sequence: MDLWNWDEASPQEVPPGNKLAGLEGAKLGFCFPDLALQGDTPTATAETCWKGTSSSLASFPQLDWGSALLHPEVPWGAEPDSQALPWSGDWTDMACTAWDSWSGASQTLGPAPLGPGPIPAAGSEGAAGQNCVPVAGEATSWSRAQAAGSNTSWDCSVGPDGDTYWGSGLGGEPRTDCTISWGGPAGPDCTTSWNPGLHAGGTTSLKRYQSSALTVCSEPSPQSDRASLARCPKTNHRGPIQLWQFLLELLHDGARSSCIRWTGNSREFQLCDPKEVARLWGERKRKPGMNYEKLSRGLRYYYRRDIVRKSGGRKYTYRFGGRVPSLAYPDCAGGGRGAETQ
Conditions: protein: recombinant; tags: N-terminal GST; dsDNA, one strand shown. The procedure, abridged: as §1

For a further assay, the target named is T5, ELF3 (Homo sapiens, UniProt P78545 1-371).
T5 sequence: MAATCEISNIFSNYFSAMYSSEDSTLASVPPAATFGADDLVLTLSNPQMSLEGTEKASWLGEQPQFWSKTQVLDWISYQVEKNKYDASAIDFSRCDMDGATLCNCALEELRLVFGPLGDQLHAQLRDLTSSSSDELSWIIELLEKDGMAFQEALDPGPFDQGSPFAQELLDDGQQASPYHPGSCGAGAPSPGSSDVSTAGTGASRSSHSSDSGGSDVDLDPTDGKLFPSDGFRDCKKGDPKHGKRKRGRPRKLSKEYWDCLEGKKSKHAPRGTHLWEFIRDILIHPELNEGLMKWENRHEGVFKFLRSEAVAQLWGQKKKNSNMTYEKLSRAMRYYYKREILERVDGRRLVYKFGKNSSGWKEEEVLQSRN
Conditions: protein: recombinant; tags: N-terminal GST; dsDNA, one strand shown. The procedure, abridged:
as §1

A further assay concerns the target CRX (Homo sapiens, UniProt O43186 1-299). Conditions: protein: recombinant; tags: N-terminal GST; dsDNA, one strand shown. Put shortly:
as §1

The target of the next assay is ETV1 (Homo sapiens, UniProt P50549 1-477). The following applies: protein: recombinant; tags: N-terminal GST; dsDNA, one strand shown. The procedure, abridged:
as §1

The target of a further assay is T6, ERF (Homo sapiens, UniProt P50548 1-548).
T6 sequence: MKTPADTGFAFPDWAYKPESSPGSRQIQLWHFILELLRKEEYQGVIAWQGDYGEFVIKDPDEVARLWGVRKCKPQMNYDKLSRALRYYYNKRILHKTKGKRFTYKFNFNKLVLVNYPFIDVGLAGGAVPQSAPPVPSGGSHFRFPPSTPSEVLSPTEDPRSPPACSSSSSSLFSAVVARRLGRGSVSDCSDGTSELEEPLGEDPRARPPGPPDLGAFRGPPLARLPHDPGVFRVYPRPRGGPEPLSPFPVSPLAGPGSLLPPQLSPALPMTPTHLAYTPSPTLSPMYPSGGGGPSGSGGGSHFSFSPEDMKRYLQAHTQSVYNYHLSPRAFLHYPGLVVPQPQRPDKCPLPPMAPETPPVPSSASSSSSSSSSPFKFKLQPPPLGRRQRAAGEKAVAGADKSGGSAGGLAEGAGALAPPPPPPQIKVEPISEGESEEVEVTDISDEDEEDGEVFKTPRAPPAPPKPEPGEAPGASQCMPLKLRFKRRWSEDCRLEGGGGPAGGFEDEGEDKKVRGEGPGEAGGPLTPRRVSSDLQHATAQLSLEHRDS
Conditions: protein: recombinant; tags: N-terminal GST; dsDNA, one strand shown. The procedure, abridged:
as §1

Another assay concerns the target T7, ETV3L (Homo sapiens, UniProt Q6ZN32 1-361).
T7 sequence: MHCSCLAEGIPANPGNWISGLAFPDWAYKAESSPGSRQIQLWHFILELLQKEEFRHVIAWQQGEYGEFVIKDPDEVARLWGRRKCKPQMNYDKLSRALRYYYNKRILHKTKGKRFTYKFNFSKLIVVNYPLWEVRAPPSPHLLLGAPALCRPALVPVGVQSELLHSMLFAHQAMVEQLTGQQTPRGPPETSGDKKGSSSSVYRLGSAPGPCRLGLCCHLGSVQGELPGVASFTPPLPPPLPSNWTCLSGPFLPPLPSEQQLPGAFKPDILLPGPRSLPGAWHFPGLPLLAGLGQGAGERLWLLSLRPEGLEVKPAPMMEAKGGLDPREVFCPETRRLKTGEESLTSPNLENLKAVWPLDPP
Conditions: protein: recombinant; tags: N-terminal GST; dsDNA, one strand shown. Put shortly:
as §1

For a further assay, the target named is T8, ETS2 (Homo sapiens, UniProt P15036 1-469).
T8 sequence: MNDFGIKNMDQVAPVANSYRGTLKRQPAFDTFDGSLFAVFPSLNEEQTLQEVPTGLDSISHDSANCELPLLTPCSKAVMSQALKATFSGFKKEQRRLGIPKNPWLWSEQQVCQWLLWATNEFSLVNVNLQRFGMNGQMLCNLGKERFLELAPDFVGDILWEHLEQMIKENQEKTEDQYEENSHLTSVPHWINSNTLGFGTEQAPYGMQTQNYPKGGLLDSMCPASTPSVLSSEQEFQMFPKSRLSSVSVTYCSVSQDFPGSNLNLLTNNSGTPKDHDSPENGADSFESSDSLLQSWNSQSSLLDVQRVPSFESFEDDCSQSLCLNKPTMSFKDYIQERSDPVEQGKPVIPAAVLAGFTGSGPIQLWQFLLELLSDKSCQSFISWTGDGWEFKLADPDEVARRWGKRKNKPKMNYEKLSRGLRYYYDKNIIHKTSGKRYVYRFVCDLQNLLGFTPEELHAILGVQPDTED
The following applies: protein: recombinant; tags: N-terminal GST; dsDNA, one strand shown. The procedure, abridged: as §1

Another assay deals with T9, SPDEF (Homo sapiens, UniProt O95238 1-335).
T9 sequence: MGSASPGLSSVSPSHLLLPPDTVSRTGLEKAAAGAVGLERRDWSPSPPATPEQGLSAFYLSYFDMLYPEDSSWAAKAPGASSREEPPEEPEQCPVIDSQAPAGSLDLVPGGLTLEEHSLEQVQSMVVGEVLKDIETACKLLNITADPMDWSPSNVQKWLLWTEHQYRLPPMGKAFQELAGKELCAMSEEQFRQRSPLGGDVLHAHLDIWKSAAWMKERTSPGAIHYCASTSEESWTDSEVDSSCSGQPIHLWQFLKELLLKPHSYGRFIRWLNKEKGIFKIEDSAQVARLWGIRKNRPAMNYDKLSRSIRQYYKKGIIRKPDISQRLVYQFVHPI
The following applies: protein: recombinant; tags: N-terminal GST; dsDNA, one strand shown. Put shortly:
as §1

In another assay the target is T10, ETV7 (Homo sapiens, UniProt Q9Y603 1-341).
T10 sequence: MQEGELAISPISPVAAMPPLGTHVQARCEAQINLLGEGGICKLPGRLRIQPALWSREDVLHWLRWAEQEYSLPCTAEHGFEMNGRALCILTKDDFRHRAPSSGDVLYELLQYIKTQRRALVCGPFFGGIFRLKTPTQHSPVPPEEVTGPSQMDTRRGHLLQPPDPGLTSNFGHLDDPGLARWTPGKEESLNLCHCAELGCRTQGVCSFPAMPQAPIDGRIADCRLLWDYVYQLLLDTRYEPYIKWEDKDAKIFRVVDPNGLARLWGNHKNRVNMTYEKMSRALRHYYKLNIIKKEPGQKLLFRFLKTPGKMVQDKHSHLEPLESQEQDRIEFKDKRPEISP
Conditions: protein: recombinant; tags: N-terminal GST; dsDNA, one strand shown. Put shortly: as §1

The target of the next assay is T11, ELF5 (Homo sapiens, UniProt Q9UKW6-2 1-255).
T11 sequence: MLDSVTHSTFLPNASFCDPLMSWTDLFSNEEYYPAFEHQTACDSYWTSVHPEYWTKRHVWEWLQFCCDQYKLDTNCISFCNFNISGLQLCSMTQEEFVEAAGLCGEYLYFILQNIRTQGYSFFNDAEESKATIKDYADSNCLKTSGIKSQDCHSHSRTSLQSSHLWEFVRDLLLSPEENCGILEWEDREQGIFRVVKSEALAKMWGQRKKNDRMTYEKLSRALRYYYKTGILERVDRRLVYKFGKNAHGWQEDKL
The following applies: protein: recombinant; tags: N-terminal GST; dsDNA, one strand shown. The procedure, abridged: as §1

A further assay addresses T12, ETV3 (Homo sapiens, UniProt P41162-2 1-143).
T12 sequence: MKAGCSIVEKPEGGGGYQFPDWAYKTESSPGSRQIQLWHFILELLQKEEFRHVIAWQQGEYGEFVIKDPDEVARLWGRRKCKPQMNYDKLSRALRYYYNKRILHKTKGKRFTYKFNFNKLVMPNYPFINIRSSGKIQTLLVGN
Conditions: protein: recombinant; tags: N-terminal GST; dsDNA, one strand shown. The procedure, abridged:
as §1

The next assay addresses ETV6 (Homo sapiens, UniProt P41212 1-452). Conditions: protein: recombinant; tags: N-terminal GST; dsDNA, one strand shown. The procedure, abridged:
as §1

Sequence of ETV1 (P50549 whole entry): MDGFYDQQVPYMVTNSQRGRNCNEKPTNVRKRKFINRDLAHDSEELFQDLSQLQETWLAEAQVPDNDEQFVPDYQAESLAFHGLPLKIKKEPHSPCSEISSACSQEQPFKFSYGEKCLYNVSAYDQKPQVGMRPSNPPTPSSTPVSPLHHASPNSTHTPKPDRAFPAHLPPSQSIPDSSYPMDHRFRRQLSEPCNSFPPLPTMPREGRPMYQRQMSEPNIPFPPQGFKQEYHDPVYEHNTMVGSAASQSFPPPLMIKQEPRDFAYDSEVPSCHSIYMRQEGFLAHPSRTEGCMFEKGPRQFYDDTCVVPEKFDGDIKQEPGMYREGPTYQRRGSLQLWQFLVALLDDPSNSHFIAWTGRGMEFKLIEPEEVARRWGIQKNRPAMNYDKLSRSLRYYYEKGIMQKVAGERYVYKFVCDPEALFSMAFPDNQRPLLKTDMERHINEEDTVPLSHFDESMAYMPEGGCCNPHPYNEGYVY
Sequence of CRX (O43186 whole entry): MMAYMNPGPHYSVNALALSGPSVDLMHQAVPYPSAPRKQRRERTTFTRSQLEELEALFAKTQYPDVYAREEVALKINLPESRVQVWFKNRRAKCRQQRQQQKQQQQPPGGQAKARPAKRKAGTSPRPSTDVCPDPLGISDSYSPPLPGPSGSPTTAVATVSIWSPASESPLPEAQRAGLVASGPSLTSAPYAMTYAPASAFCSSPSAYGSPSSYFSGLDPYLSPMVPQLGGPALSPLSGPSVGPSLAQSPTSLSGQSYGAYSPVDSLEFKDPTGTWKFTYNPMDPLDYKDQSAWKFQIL
Sequence of ETV5 (P41161 whole entry): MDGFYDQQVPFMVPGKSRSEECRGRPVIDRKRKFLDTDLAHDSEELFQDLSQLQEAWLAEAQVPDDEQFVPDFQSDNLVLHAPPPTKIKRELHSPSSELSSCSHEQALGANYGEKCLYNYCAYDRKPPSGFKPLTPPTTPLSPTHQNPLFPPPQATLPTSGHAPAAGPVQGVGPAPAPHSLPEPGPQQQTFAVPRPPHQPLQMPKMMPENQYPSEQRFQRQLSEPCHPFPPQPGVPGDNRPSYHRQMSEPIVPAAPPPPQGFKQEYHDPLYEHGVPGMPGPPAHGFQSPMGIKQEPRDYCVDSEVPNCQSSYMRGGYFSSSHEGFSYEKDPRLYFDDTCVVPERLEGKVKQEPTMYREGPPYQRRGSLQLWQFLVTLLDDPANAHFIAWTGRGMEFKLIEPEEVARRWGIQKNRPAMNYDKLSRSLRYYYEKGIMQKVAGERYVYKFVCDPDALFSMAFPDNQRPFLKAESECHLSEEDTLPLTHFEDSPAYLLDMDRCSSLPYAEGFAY
Sequence of ETV6 (P41212 whole entry): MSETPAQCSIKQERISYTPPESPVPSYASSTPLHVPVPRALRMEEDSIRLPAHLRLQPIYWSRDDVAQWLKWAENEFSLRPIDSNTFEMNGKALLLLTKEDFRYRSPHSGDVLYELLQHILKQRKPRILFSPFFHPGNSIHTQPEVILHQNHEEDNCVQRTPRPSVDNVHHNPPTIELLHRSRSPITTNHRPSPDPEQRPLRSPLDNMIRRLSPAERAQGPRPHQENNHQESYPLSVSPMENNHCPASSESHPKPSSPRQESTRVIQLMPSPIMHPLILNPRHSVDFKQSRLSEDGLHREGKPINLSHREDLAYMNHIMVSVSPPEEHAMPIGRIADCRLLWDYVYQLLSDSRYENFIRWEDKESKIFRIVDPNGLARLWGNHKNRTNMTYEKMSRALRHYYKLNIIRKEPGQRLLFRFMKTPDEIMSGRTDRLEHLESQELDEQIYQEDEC
Sequence of ELF4 (Q99607 whole entry): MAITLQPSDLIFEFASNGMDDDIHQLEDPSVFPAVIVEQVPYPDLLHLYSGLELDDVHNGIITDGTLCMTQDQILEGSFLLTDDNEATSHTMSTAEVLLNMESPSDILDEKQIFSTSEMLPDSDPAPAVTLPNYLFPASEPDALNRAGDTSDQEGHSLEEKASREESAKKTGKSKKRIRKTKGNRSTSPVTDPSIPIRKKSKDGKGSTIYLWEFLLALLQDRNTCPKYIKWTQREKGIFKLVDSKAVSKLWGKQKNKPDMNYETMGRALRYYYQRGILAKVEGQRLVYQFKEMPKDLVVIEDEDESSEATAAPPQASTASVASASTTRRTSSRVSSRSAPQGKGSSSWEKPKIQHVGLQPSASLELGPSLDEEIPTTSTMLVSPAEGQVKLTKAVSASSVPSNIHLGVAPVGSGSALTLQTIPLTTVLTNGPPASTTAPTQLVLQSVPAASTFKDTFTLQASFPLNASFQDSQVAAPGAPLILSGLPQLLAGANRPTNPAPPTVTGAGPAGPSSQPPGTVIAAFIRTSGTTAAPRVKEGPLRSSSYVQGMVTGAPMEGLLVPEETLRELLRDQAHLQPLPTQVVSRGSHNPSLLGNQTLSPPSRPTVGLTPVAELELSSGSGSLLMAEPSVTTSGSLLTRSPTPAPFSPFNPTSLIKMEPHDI

As to TACGCG, the binding signal with FEV was 1.11 fold enrichment (6-mer frequency, TF over GST control); with ETV5, 1.21 fold enrichment (6-mer frequency, TF over GST control); with HSF1, 1.17 fold enrichment (6-mer frequency, TF over GST control); with SPIC, 1.12 fold enrichment (6-mer frequency, TF over GST control); with ELF4, 1.12 fold enrichment (6-mer frequency, TF over GST control); with ELK4, 1.25 fold enrichment (6-mer frequency, TF over GST control). For the same sequence, the binding signal with ETV2 was 1.21 fold enrichment (6-mer frequency, TF over GST control); with ELF3 it was 1.19 fold enrichment (6-mer frequency, TF over GST control); in the assay with CRX, 1.24 fold enrichment (6-mer frequency, TF over GST control); with ETV1 it was 1.23 fold enrichment (6-mer frequency, TF over GST control); with ERF it was 1.13 fold enrichment (6-mer frequency, TF over GST control); with ETV3L, 1.13 fold enrichment (6-mer frequency, TF over GST control). Further, the binding signal in the assay with ETS2 was 1.14 fold enrichment (6-mer frequency, TF over GST control); in the assay with SPDEF it was 1.23 fold enrichment (6-mer frequency, TF over GST control); with ETV7, 1.02 fold enrichment (6-mer frequency, TF over GST control); with ELF5, 1.09 fold enrichment (6-mer frequency, TF over GST control); with ETV3 it was 1.16 fold enrichment (6-mer frequency, TF over GST control); with ETV6, 1.15 fold enrichment (6-mer frequency, TF over GST control).
